PubChem BioAssay (NCI)
Where “and” joins values, the source holds several entries; their conditions need not be identical. Equal values may be shown once. The panel holds about 79,000 compounds, 15% with a hit somewhere; the sample as a whole holds those more often. No stated cut-off is given here; in the data, active means growth inhibition above about 70%; inactive means the rest. Where a SMILES comes first, the peptide text is derived from it.

Experiments:
[1] = NCI Yeast Anticancer Drug Screen. Data for the rad50 strain (AID 155);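 further: 0% = growth of vehicle-only cultures of the same strain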; conditions: S. cerevisiae rad50 strain growth inhibition, stronger effect = higher value; at 50.0 µM unless noted
How it was run: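 A DNA repair-deficient yeast mutant serves as the test organism; compound-induced growth inhibition is calculated against vehicle-treated cells.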

[2] = NCI Yeast Anticancer Drug Screen. Data for the mec2-1 strain (AID 157); conditions: S. cerevisiae mec2-1 strain, stronger effect = higher value; at 50.0 µM unless noted
How it was run: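 Cells of the genetically defined mec2-1 yeast strain are incubated with test compound. Inhibition of growth is calculated against vehicle-treated controls.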

[3] = NCI Yeast Anticancer Drug Screen. Data for the sgs1 mgt1 strain (AID 161);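 further: 0% = growth of cultures given vehicle only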; conditions: S. cerevisiae sgs1 mgt1 strain, stronger effect = higher value; at 50.0 µM unless noted
How it was run: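 Mutant yeast exposed to compound; growth scored against vehicle-only wells.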

[4] = NCI Yeast Anticancer Drug Screen. Data for the cln2 rad14 strain (AID 165);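 further: 0% = growth equal to vehicle treated cultures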; conditions: S. cerevisiae cln2 rad14 strain, stronger effect = higher value; at 50.0 µM unless noted
How it was run: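 The screen exposed genetically defined yeast (cln2 rad14) to test compounds and scored growth inhibition relative to vehicle-treated controls.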

[5] = NCI Yeast Anticancer Drug Screen. Data for the bub3 strain (AID 167); conditions: S. cerevisiae bub3 mutant strain, stronger effect = higher value; at 50.0 µM unless noted
How it was run: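 Inhibition values come from growth of compound-treated mutant yeast normalised to vehicle-treated controls.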

[6] = NCI Yeast Anticancer Drug Screen. Data for the mlh1 rad18 strain (AID 175); conditions: S. cerevisiae mlh1 rad18 strain growth inhibition, stronger effect = higher value; at 50.0 µM unless noted
How it was run: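 Compound-treated yeast growth, normalised to vehicle controls. Strain bears defined DNA repair mutations.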

Measured: growth inhibition

CC(=O)OCC(O)CS(=O)c1ccc(C)cc1 (stereo not given)
inactive: [1] -6.25% | [2] 2% | [3] 0.4% | [4] -30.6% | [5] -16.1% | [6] 4.2%

COc1cccc(C#CC(=O)O)c1
inactive: [1] -25.6% | [2] -20.9% | [3] -18.9% | [4] -5.35% | [5] -21.9% | [6] -11.6%

CC(O)CNC1=CC(=O)C(=O)c2ccccc21 (stereo not given)
inactive: [1] -13.3% | [2] -26.1% | [3] 4.8% | [4] 4.3% | [5] 20.4% | [6] -20.6%

O=C1CCC(c2nc3ccccc3[nH]2)N1Cc1ccccc1 (stereo not given)
inactive: [1] 13.9% | [2] 2.3% | [3] 18.1% | [4] 4.35% | [5] 6.4% | [6] 18.9%

BrCC1CN=C(c2ccccc2)O1 (stereo not given)
inactive: [1] -5.55% | [2] -4% | [3] 2.65% | [4] -26.1% | [5] 1.6% | [6] -2.95%

COc1ccc(CCNC(=O)[C@H]2CCCC[C@@H]2CCO)cc1OC
inactive: [1] 15.5% | [2] 10.6% | [3] -46.9% | [4] 3.25% | [5] -42.8% | [6] -9%

COc1ccc(/C=C/C(=O)O)c(OC)c1
inactive: [1] 1.25% | [2] 30.9% | [3] -7.55% | [4] 25.2% | [5] 28.1% | [6] -9.7%

CCCCCCCCOC(=O)Nc1ccc(S(=O)(=O)NC2CCCCC2)cc1
inactive: [1] 7.05% | [2] -2.9% | [3] 14.1% | [4] 37.8% | [5] 10.8% | [6] 20.6%

CC(Nc1ncc2c(n1)-c1ccccc1OC2)C(=O)O (stereo not given)
inactive: [1] -2.45% | [2] 2.1% | [3] -11.4% | [4] -7.8% | [5] -31.4% | [6] 16.3%

NC(Cc1ccccc1)C(=O)NC(Cc1ccccc1)C(=O)O (stereo not drawn) (H-Phe-Phe-OH; configuration not given here)
inactive: [1] 19.6% and 11.1% | [2] -0.8% and -19.4% | [3] 12.6% and -2.9% | [4] -16.1% and -19.3% | [5] 6.2% and 4.05% | [6] 1.6% and 7.7%

CCOC(=O)C(Cc1c[nH]c2c(N(CCO)CCO)cccc12)(NC(C)=O)C(=O)OCC
inactive: [1] -0.45% | [2] -17.2% | [3] 16% | [4] 21.7% | [5] -5.55% | [6] 9.95%

Cc1ccc(N(C)S(=O)(=O)c2ccccc2[N+](=O)[O-])cc1
inactive: [1] 19.1% | [2] -17.6% | [3] 28.3% | [4] 12.1% | [5] 14.1% | [6] 19.6%

C[N+]12CCCCC1C(CN1C(=O)c3ccccc3C1=O)CCC2 (stereo not given)
inactive: [1] 0.65% | [2] -6.05% | [3] 35.7% | [4] 10.9% | [5] 28.8% | [6] -40%

O=C(COc1cc(Cl)c(Cl)cc1Cl)Nc1ccc(Cl)cc1
inactive: [1] 14.7% | [2] 19.9% | [3] 18% | [4] 17.2% | [5] 17.1% | [6] 11.2%

CCC(c1cccc(C(=O)O)c1)C(C(C)=O)c1ccc(O)cc1 (stereo not given)
inactive: [1] 0.8% | [2] -20.5% | [3] -6.1% | [4] -22.5% | [5] 4% | [6] -5.05%

COc1ccccc1CN1CCCN(Cc2ccccc2OC)C1c1ccc(N(C)C)cc1
inactive: [1] 59.6% | [2] 32.6% | [3] 32.5% | [4] 22.8% | [5] 14.3% | [6] 49.2%

O=C(Cc1cccnc1)c1cccnc1
inactive: [1] -52.3% | [2] -18.9% | [3] -8.15% | [4] -11.9% | [5] -15% | [6] -7.55%

Brc1cccc(C=NC23CC4CC(CC(C4)C2)C3)c1
inactive: [1] 13.7% | [2] -13.8% | [3] 12.4% | [4] -52.1% | [5] -13.3% | [6] -4.6%

CC(=O)NC1(NC(C)=O)C2CC(C1Cc1ccccc1)C(C)(C)C2C (stereo not given)
inactive: [1] 4.75% | [2] -14.7% | [3] -18.6% | [4] -11.6% | [5] -43.5% | [6] -38.5%

CCCCCCCCOC(=O)NC1c2ccccc2Oc2c(C)cccc21 (stereo not given)
inactive: [1] 1.7% | [2] 5.9% | [3] 9.45% | [4] -30.1% | [5] -3.05% | [6] 12.9%

COc1ccc(NC(C)=O)cc1
inactive: [1] 24.8% | [2] 3.2% | [3] 2.7% | [4] 13.8% | [5] 11.8% | [6] -11.1%

COCc1ccccc1-n1nccc1S(C)=O (stereo not given)
inactive: [1] -10.9% | [2] 25.4% | [3] 1.8% | [4] 4.1% | [5] 3.25% | [6] -2.6%

C=C1CC(C)(COc2ccc3ccc(=O)oc3c2)OC1=O (stereo not given)
inactive: [1] 24.4% | [2] 15.4% | [3] 49% | [4] 37.5% | [5] 17.6% | [6] 41%

CC#CC#C/C(=C/C=CC(=O)OC)SC
inactive: [1] 1.95% | [2] -18.9% | [3] 13.7% | [4] 12.3% | [5] 6.6% | [6] -38.2%

COC1/C=C/OC2(C)Oc3c(C)c(O)c4c(O)c(c(C5SCCS5)c(O)c4c3C2=O)NC(=O)C(C)=C/C=C\C(C)C(O)C(C)C2OC(C)(C)OC(C1C)C2C (stereo not given)
inactive: [1] 2.15% | [2] 33% | [3] 22.8% | [4] 15.6% | [5] 14.4% | [6] 38%

CCc1cc(N(C)C)ccc1N=Nc1ccc([N+](=O)[O-])cc1
inactive: [1] 43.8% | [2] 9.65% | [3] 13.5% | [4] -26.1% | [5] 9.1% | [6] 28.9%

O=P1(O)c2ccccc2Nc2cc(C(F)(F)F)ccc21
inactive: [1] 24.1% | [2] -8.25% | [3] -9.8% | [4] 8.7% | [5] -9.85% | [6] -49.4%

CC(C)(C)COB(OCC(C)(C)C)OCC(C)(C)C
inactive: [1] -2.8% | [2] -13.2% | [3] 3.55% | [4] -29.1% | [5] -9.55% | [6] -15.2%

CC1CC(=O)CC(C)(C)N1 (stereo not given)
inactive: [1] -9.4% | [2] -9% | [3] 3.2% | [4] -2.4% | [5] 5.85% | [6] -7.25%

Nc1nc(=S)[nH]c(=S)[nH]1
inactive: [1] 22.9% | [2] 19.4% | [3] 10.9% | [4] 2.7% | [5] 17.2% | [6] -4.45%

CCCCS(=O)/C=C\S(=O)CCCC (stereo not given)
inactive: [1] -7% | [2] 6.3% | [3] 4.75% | [4] -16.2% | [5] 8.55% | [6] 1.6%

O=C(CSc1nc(-c2ccccc2)c(-c2ccccc2)[nH]1)N/N=C/c1ccc(O)cc1
inactive: [1] -8.15% | [2] -3.2% | [3] -12.2% | [4] -21.9% | [5] 5.6% | [6] -25.6%

N#CCCC(CC#N)N1CCN(CCO)CC1 (stereo not given)
inactive: [1] -35.1% | [2] -43.9% | [3] -18.7% | [4] -21.2% | [5] -0.95% | [6] -39.4%

C=CCOc1cc2c(cc1C(CC)c1ccc(OCc3ccccc3)cc1)OCO2 (stereo not given)
inactive: [1] 31.9% | [2] 5.2% | [3] -2.85% | [4] 13.9% | [5] 0.9% | [6] -10.2%

CN1CCN(C(=S)N(C)C(=O)c2ccco2)CC1
inactive: [1] -37.8% | [2] -36.9% | [3] -48.9% | [4] -8.85% | [5] -44.4% | [6] -40.1%

N.N.O=P([O-])([O-])C1(P(=O)([O-])[O-])CCCCCN1.[Pt+2]
inactive: [1] 13.6% | [2] 22.4% | [3] -5.05% | [4] 6.25% | [5] 23.7% | [6] 11.2%

CC1CC(OCCO)CC(C)(C)C1 (stereo not given)
inactive: [1] 13% | [2] 0.5% | [3] 6.95% | [4] -8.8% | [5] 14.9% | [6] 7.2%

O=I(=O)c1ccccc1
inactive: [1] 3.95% | [2] 9.7% | [3] 17.5% | [4] 26.6% | [5] 20.1% | [6] 17.9%

Cn1c(=O)c2[nH]c(Nc3cccc(Cl)c3)nc2n(C)c1=O
inactive: [1] -26.3% | [2] 8.75% | [3] -18.8% | [4] -13.2% | [5] -1.85% | [6] 17.1%

O=C(C(/C=N/C(=S)NC1C(=O)Nc2ccccc21)=C(/O)c1ccccc1)c1ccccc1 (stereo not given)
inactive: [1] 9.6% | [2] -0.85% | [3] 16.9% | [4] 27.5% | [5] 21.7% | [6] -9.4%
